Test results taken from PubChem BioAssay (EPA / NIEHS).
Activity calls are given as the source filed them. Rule for the calls: active = hit-call score of the fitted dose curve at least 0.9, where 1 is the maximum; inactive = score below 0.9.

The molecules below were run against rat CYP2A1, Cyp2a1 (gene 24894) (UniProt P11711) (assay: NVS_ADME_rCYP2A1: NovaScreen (NVS) CYP450-related Enzyme Activity (ADME) Assay for rat CYP2A1 (AID 2283114)).
rat CYP2A1, Cyp2a1 (gene 24894), sequence (P11711 whole entry, looked up): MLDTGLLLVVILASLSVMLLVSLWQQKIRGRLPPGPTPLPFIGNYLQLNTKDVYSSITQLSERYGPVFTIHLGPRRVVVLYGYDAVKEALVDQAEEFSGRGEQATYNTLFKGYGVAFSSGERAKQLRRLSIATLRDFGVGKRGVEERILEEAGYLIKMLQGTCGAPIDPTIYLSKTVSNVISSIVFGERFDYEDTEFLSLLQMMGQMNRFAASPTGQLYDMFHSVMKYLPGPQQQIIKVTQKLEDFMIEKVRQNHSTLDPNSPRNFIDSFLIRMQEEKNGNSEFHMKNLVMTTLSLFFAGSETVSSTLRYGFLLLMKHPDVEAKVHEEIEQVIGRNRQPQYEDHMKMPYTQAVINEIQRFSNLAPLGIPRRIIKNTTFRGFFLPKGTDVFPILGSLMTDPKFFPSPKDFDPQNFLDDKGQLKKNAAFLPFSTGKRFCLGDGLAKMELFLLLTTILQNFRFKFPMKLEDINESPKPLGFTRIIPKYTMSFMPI
Experimental: NVS_ADME_rCYP2A1 is a biochemical, single-readout assay that uses extracted gene-proteins in a cell-free assay. Measurements were taken 0.75 hour after chemical dosing in a 96-well plate.NVS_ADME_rCYP2A1 is one of one assay component(s) measured or calculated from the NVS_ADME_rCYP2A1 assay. It is designed to make measurements of enzyme activity, a form of enzyme reporter, as detected with fluorescence intensity signals by Fluorescence technology.Data from the assay component NVS_ADME_rCYP2A1 was analyzed into 1 assay endpoint. This assay endpoint, NVS_ADME_rCYP2A1, was analyzed in the positive analysis fitting direction relative to Acetonitrile as the negative control and baseline of activity. Using a type of enzyme reporter, loss-of-signal activity can be used to understand changes in the enzymatic activity as they relate to the gene Cyp2a1. Furthermore, this assay endpoint can be referred to as a primary readout, because this assay has produced multiple assay endpoints where this one serves a enzymatic activity function. To generalize the intended target to other relatable targets, this assay endpoint is annotated to the cyp intended target family, where the subfamily is xenobiotic metabolism.
Binding assays used specific radioligands (tritiated, iodinated) with non-radioactive competitive displacement ligands in agonist or antagonist protocols (as indicated) and various reference compounds and inhibitors to titrate specific binding to receptors and transporters. Most enzyme assays (CYPs, kinases, phosphatases, proteases, HDACs) used recombinant protein and specific substrates (fluorescence mostly, some colorimetric and radioactive) and inhibitors, followed by a biochemical separation of substrate and product. All assays for the biochemical HTS were initially run in duplicate at a single concentration (10 uM for CYP450 assays and 25 uM for all others). Assay-chemical combinations meeting a pre-defined threshold (e.g., 30% inhibition and other criteria defined below) were then run in singleton concentration-response format with maximum concentration of 20 uM for CYPs and 50 uM for all others. Each assay was run with positive and negative controls, and concurrent controls on every plate. The follow-up (secondary) screen tested active chemical-pairs in concentration series, as well as a few additional assays not tested in the primary screen, some selected negative inactives, and several cases re-run in the concentration series for confirmatory purposes.
In the case of `COC(=O)c1ccccc1C(=O)OC`, the outcome is reported as “inactive”. In the case of `CCCN(CCC)c1c([N+](=O)[O-])cc(S(N)(=O)=O)cc1[N+](=O)[O-]`, the AC50 is reported as 2.62 µM (active). In the case of `COc1ccc(C(c2ccc(OC)cc2)C(Cl)(Cl)Cl)cc1`, the outcome is reported as “inactive”. In the case of `OC(c1ccc(Cl)cc1)(c1cncnc1)c1ccccc1Cl` (stereo not drawn), the AC50 is reported as 4.33 µM (active). `CN(C)C(=S)SSC(=S)N(C)C` was tested, and the AC50 was 2.83 µM (active). With `CO/C=C(/C(=O)OC)c1ccccc1Oc1cc(Oc2ccccc2C#N)ncn1` the AC50 was 3.83 µM (active). For `CCOC(=O)C(Cl)Cc1cc(-n2nc(C)n(C(F)F)c2=O)c(F)cc1Cl` (stereo not drawn), the outcome was “inactive”. `CC1COC(Cn2cncn2)(c2ccc(Oc3ccc(Cl)cc3)cc2Cl)O1` (stereo not drawn) was tested, and the AC50 was 0.14 µM (active). In the case of `Cc1ccc(-c2c(Cl)nc(C#N)n2S(=O)(=O)N(C)C)cc1`, the AC50 is reported as 7.38 µM (active). With `N#CC(CCc1ccc(Cl)cc1)(Cn1cncn1)c1ccccc1` (stereo not drawn) the outcome was “inactive”. `CCOC(=O)CC(SP(=S)(OC)OC)C(=O)OCC` (stereo not drawn) was tested, and the AC50 was 5.52 µM (active). In the case of `CCOP(=S)(OCC)SCn1c(=O)oc2cc(Cl)ccc21`, the AC50 is reported as 3.22 µM (active). `CC1=C(C(=O)Nc2ccccc2)SCCO1` was tested, and the AC50 was 6.72 µM (active).
